Drawing on PubChem BioAssay AID485344 (National Center for Advancing Translational Sciences (NCATS), 2010), this text covers inhibition for 90 compounds.

By inhibition is commonly meant the relative decrease from the control value, in per cent.

In all, about 340,000 compounds went through this assay and about 6,900 (2%) were called active. The full list was thinned out, with actives kept by preference. Values without a mark were called inactive. No stated cut-off is given here; in the data, active means inhibition above about 30%; inactive means below that, where a call was filed.

D(2) dopamine receptor (Homo sapiens), sequence (P14416 whole entry, looked up): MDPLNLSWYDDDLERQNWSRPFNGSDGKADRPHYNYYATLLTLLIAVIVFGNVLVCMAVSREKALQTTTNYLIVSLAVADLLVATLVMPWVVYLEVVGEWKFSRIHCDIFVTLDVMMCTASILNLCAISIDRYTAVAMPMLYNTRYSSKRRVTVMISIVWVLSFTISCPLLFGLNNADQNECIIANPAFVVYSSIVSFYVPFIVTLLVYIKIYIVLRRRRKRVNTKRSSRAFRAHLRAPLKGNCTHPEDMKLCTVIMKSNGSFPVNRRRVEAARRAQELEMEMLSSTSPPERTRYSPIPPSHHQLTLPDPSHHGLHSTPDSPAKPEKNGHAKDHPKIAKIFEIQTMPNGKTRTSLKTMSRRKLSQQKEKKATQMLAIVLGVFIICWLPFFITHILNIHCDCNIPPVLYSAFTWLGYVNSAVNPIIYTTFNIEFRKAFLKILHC

The assay deals with D(2) dopamine receptor (Homo sapiens) (UniProt P14416). In words: HTS Assay for Allosteric Antagonists of the Human D2 Dopamine Receptor: Primary Screen for Antagonists. Further: 0% is about no effect. Particulars: HEK293 TREx D2 cells, calcium flux, dopamine EC80; at 10 µM; hits give high values. From the text:
NIH Chemical Genomics Center [NCGC] NIH Molecular Libraries Probe Centers Network [MLPCN] MLPCN Grant: NS064831-01 Assay Submitter (PI): David Sibley Dopamine receptors (DARs) are involved in the etiology and/or therapy of a number of neuropsychiatric and endocrine disorders. For instance, all receptor-based antiparkinsonian drugs work via stimulating the D2 DAR subtype whereas all FDA-approved antipsychotic agents are antagonists of this receptor. […] There are three different types of allosteric modulators that we are seeking, two of which will stimulate or augment receptor signaling, allosteric agonists and potentiators, while the third, allosteric antagonists, will attenuate receptor signaling. The present primary screening assay measures compound antagonism after an EC80 addition of dopamine by tracking calcium flux in a […], inducible Hek293 Trex D2 cell line.
Freshly passaged cells are plated in 1536 well black, clear bottom plates at a density of 4000 cells/well in 3 ul of complete media containing 1x tetracycline inducer. After an overnight incubation at 30 C in 5% CO2, cells are loaded with 2 ul of the no wash Calcium Assay Kit (ABD Bioquest) and incubated at room temperature for 30 to 90 minutes. Agonist read: A 10 cycle (1 second/cycle) baseline measurement is taken and then the FDSS online 1536 pintool delivers 23 nl of compound library (as well as dopamine controls) to the plate. The plate is measured for kinetically at 1 cycle/sec for 180 seconds. Following the 180 second read, 1 ul of an EC80 (negative modulation assay) is delivered by an onboard pipette head. Measurements are taken kinetically for an additional 180 seconds.
On the technique in general: Calcium flux is commonly read through the fluorescence of an indicator in the cells.
As for `CC(CCc1ccccc1)NC(=O)c1ccc(Br)o1` (stereo not given), the inhibition was -19.1%. `O=C(N/N=C/c1c[nH]c2ccccc12)c1cc2ccccc2o1`: the inhibition is -9.07%. `Cc1ccc(C(=O)NNC(=O)c2ccc3c(c2)OCCO3)cc1`: the inhibition was 20.3%.

Regarding `COc1cc2ccccc2cc1C(=O)Nc1ccncc1`, the inhibition is 5.03%. As for `CCCCCCn1c(CN2CCCC(C)C2)nc2c1c(=O)n(C)c(=O)n2C` (stereo not given), the inhibition was 2.89%.

On to `CCCc1nc2ccccc2c(C(=O)OCC(=O)c2ccc3c(c2)NC(=O)CO3)c1CC`, for which the inhibition is -8.13%.

Regarding `Cc1occc1-c1nnc(SCC(=O)NC2CCCCC2)o1`, the inhibition is 6.65%. Take `COc1ccc(C2CC(=O)Oc3ccc(C(C)(C)C)cc32)cc1` (stereo not given): the inhibition is 40.2% (active).

Regarding `CCOC(=O)N1CCN(C(=O)CSc2nc(=O)n3cccc(C)c3n2)CC1`, the inhibition is -1.99%. In the case of `Cc1nnc(SCC(N)=O)n1CC1CCCO1` (stereo not given), the inhibition was 32.8% (active). Turning to `CC(C)(C)C(=O)CSc1ccc(S(=O)(=O)N2CCCC2)cn1`, the inhibition was 5.12%. For the compound `CCc1nnc(NC(=O)CCCSc2nc3ccccc3[nH]2)s1`, the inhibition is -10.6%.

As for `Nc1nnc(SCn2nnc3ccccc3c2=O)s1`, the inhibition was -2.28%. Then `CCC1CCC2(CC1)NC(=O)N(CC(=O)Nc1ccc(OC)cc1)C2=O` (stereo not given), with 21.9%; and `COCCn1cnnc1SCC(=O)Nc1cccc(S(=O)(=O)N2CCCCC2)c1`, with 3.75%. As for `O=C(COC(=O)CCCN1C(=O)c2cccc3cccc(c23)C1=O)NC1CCS(=O)(=O)C1` (stereo not given), the inhibition is 1.37%. Then `CCc1ccc(NC(=O)Cn2ncn3c(cc4ccccc43)c2=O)cc1`, with 12.2%. For the compound `CC(=O)c1cccc(NC(=O)CN2C(=O)c3cccnc3Oc3ccc(Cl)cc32)c1`, the inhibition is 8.77%.

In the case of `CCOc1cccc2cc(C(=O)OCC(=O)Nc3c(C)cccc3CC)c(=O)oc12`, the inhibition was 17.6%. Then `Cc1ccc(C)c(CN2CCC(CNC(=O)Nc3ccc(C)c(F)c3)CC2)c1`, with -38%; and `COc1ccc([C@@H]2[C@@H]3C(=O)N(C(C)(C)C)C(=O)[C@@H]3[C@]3(Cc4ccccc4)C(=O)N(c4cccc(Br)c4)C(=O)N23)cc1`, with -3.44%.

As for `Cc1ccccc1NC(=O)Cc1nc(COC(=O)c2ccc(C(F)(F)F)cc2)cs1`, the inhibition is 2.02%. Regarding `CC(=O)c1cccc(NC(=O)c2cc(C)nn2-c2ccccc2)c1`, the inhibition was -7.81%. Consider `CC(C)CCN1CCN=C1N(C)C`, for which the inhibition is 8.98%. In the case of `Cc1ccc(N2CC(C(=O)Nc3cc(Cl)ccc3-n3cncn3)CC2=O)cc1` (stereo not given), the inhibition was -16.3%. `O=C(NCCCn1ccnc1)c1cc(-c2ccccc2)on1`: the inhibition is 7.61%. Turning to `O=C(c1cn(-c2ccccc2)nc1-c1cccnc1)N1CCN(S(=O)(=O)c2ccccc2F)CC1`, the inhibition was 17.6%. Regarding `CC(=O)Nc1ccc(N2C(=O)C3C4C=CC(CC4)C3C2=O)cc1` (stereo not given), the inhibition is 2.36%. Turning to `OC(CNCCc1ccc(Cl)cc1Cl)COc1ccccc1` (stereo not given), the inhibition was -28.1%.

Take `CN(C)C1=NC[C@H](Cc2ccccc2)N1CCc1ccc(F)cc1`: the inhibition is -4.3%. For `COc1ccccc1OCC(=O)OCc1cc(-c2ccco2)on1`, the inhibition was 5.46%. Turning to `COc1ccc(NC(=S)Nc2ccccc2Cl)cn1`, the inhibition is 40.5% (active). Turning to `Cc1ccc(C(=O)CN2C(=O)NC3(CCOc4ccccc43)C2=O)s1` (stereo not given), the inhibition was -0.39%. Consider `C[C@@H](NC(=O)c1nc[nH]c1C(=O)N1CCN(C(=O)OC(C)(C)C)CC1)c1ccccc1`, for which the inhibition was 4.62%. Take `Cc1ccc(S(=O)(=O)CCC(=O)OCC(=O)NCCc2ccc(S(N)(=O)=O)cc2)cc1`: the inhibition was -1.28%. With `CCOC(=O)Cn1c(CN(Cc2ccccc2)Cc2ccccc2)nc2c1c(=O)[nH]c(=O)n2C`, the inhibition is -7.46%. Then `Cc1ccc(CSc2ccc(S(=O)(=O)N3CCCCC3)cn2)cc1`, with -10.3%; and `CCN1CCCC1CNc1ncnc2c1[nH]c1ccc(F)cc12` (stereo not given), with 39.5% (active). For `COc1ccc(NC(=O)CC2SC(N3CCCCC3)=NC2=O)cc1OC` (stereo not given), the inhibition was 40.6% (active). Then `COc1ccc(OC)c(NC(=S)N2CCc3ccccc3C2)c1`, with 16.6%; and `Cn1c(=O)[nH]c(=O)c2c1nc(CN1CCN(c3ccccc3F)CC1)n2CCc1ccccc1`, with 46.1% (active). Regarding `CCOC(=O)N1CCC(Nc2c(NCCN3CCN(c4cccc(Cl)c4)CC3)c(=O)c2=O)CC1`, the inhibition was -2.93%. `C#CCOCCOCCOCCNc1nc(N2CCN(C(=O)[C@H](CCCCN)n3cc(CCC(=O)O)nn3)CC2)nc(N2CCN(C(=O)[C@H](CCCCN)n3cc(CC(C)O)nn3)CC2)n1` (stereo not given in full): the inhibition was -5%.

In the case of `COc1ccc(C(=O)NC2CC2)cc1OC1CCN(Cc2ccc(SC)cc2)CC1`, the inhibition is 2.51%.

For the compound `CC(C)(C)OC(=O)N/N=C/c1cn(-c2ccccc2)nc1-c1cccnc1`, the inhibition was -2.64%. Consider `COc1ccc(C2CC(=O)NC(=O)C2)cc1`, for which the inhibition is -28.9%. Then `COc1c(O)cc2oc(-c3ccc(O)c(O)c3)cc(=O)c2c1O`, with 36.2% (active); and `CCCCCCSc1ccc([C@@H]2[C@@H]3C(=O)N(CC)C(=O)[C@@H]3[C@]3(C(=O)OC)CCCCN23)cc1OC`, with 6.12%; and `CN(C(=O)COC(=O)c1ccc(Br)o1)c1c(N)n(Cc2ccccc2)c(=O)[nH]c1=O`, with 1.2%.

Turning to `Cc1ccc(OCCC(=O)OCC(=O)N2c3ccccc3NC(=O)C2(C)C)cc1`, the inhibition is 21.8%.

Take `CN(C)CCOC1c2ccccc2-c2ccccc21`: the inhibition is -3.38%. Regarding `CNS(=O)(=O)c1cccc(C(=O)OCCCC(=O)c2ccccc2)c1`, the inhibition is -4.56%.

For `CCOC(=O)N1CCN(Cc2nc3cc(NC(C)=O)ccc3n2C)CC1`, the inhibition is 31.3% (active). `Cc1cccc(C)c1NC(=O)COC(=O)c1c(C)nn(-c2ccccc2)c1C`: the inhibition is 1.57%.

`CCOC(=O)COc1ccc([N+](=O)[O-])cc1`: the inhibition is 5.2%. For the compound `CCC1(CC)Cc2ccccc2-c2nc3ccccc3c(=O)n21`, the inhibition is 5.55%. As for `COc1ccc(S(=O)(=O)N2CCCC2CNC(=O)C(=O)NC2CC2)cc1` (stereo not given), the inhibition was 2.63%. Then `O=C(c1ccc(=O)[nH]c1)N(Cc1ccco1)C1(C(=O)NC2CCCCC2)CCCCC1`, with 37.6% (active); and `COc1ccccc1/C=C/C(=O)OCC(=O)NC1CCCCCC1`, with -12.9%; and `O=C(CC(c1ccccc1)c1ccccc1)NCC(O)c1ccc([N+](=O)[O-])cc1` (stereo not given), with -8.44%. Consider `O=C(Nn1cnc2ccccc2c1=O)c1ccccc1`, for which the inhibition is 31.2% (active). Take `CC(OC(=O)CN1C(=O)c2ccccc2C1=O)C(=O)c1ccccc1` (stereo not given): the inhibition was 10.6%. Then `CCCn1nc(C(=O)OCc2nc(N)nc(Nc3ccccc3C)n2)c2ccccc2c1=O`, with 6.08%; and `CCCCN1C(=O)C(=O)N(CC(=O)Nc2cccc(C(C)=O)c2)C1=O`, with 2.29%; and `COc1ccc(CN2CCC(c3nc4ccc(Cl)cc4[nH]3)CC2)cc1`, with 59.7% (active). Then `Cc1cccc(-c2oc3ccc(-c4ccc5c(c4)OCO5)cc3c2C#Cc2cncn2C)c1`, with 11.3%; and `COc1ccc(C(=O)OCC(=O)c2cc(C)n(CC3CCCO3)c2C)cc1[N+](=O)[O-]` (stereo not given), with -5.34%; and `CN(CCOc1ccccc1)C(=O)c1cc(-c2ccco2)nc2ccccc12`, with 3.66%.

For `Cc1c(C(C)CCCO)oc(=O)c2c1Oc1c(C)c(C(C)C[C@@H](C)O)oc(=O)c1C2` (stereo not given in full), the inhibition is 17%. In the case of `CCCCN(C(=O)c1nn(C)c(=O)c2ccccc12)c1c(N)n(CCC)c(=O)[nH]c1=O`, the inhibition is -7.93%. In the case of `NC(=O)NC(CC(=O)NNC(=O)c1ccccn1)c1ccc(Cl)cc1` (stereo not given), the inhibition was 35.3% (active). Turning to `O=C(c1ccc(Br)o1)N1CCN(CCOc2ccccc2)CC1`, the inhibition was 86.3% (active). With `Cc1ccccc1C(OCC(O)CN1CCCCC1CCO)c1ccccc1` (stereo not given), the inhibition is -4.51%. Regarding `OC(COCc1ccco1)CN1CCN(c2ccccc2)CC1` (stereo not given), the inhibition was 74.4% (active). Then `CCCCn1c(N)c(N(CC(C)C)C(=O)CSc2ccc([N+](=O)[O-])cc2)c(=O)[nH]c1=O`, with 6.25%; and `COc1ccccc1N1CCN(CC(=O)Nc2ccnn2C2CCCC2)CC1`, with 14.3%; and `O=C(N[C@@H](Cc1ccccc1)C(=O)OCc1ccccc1)c1nc[nH]c1C(=O)N[C@@H](Cc1ccccc1)C(=O)OCc1ccccc1`, with 13.9%. `CCOc1ccc(NC(=O)COC(=O)C2CCC(=O)N2)c([N+](=O)[O-])c1` (stereo not given): the inhibition is -10.6%. Consider `Cn1c(=O)c2ccccc2n(CC(=O)Nc2ccc3c(c2)OCCO3)c1=O`, for which the inhibition is 0.133%. In the case of `COC(=O)c1cccc(NC(=O)c2cccc(N3C(=O)CCC3=O)c2)c1`, the inhibition was 0.805%. Take `O=C(Nc1ccc2c(c1)OCCO2)C1CCCC1`: the inhibition was 3.86%. In the case of `Nc1nnc(SCCN2C(=O)c3ccccc3S2(=O)=O)s1`, the inhibition was 49.1% (active).

`Cc1ccccc1OCCC(=O)OCC(=O)NCCc1ccc(S(N)(=O)=O)cc1`: the inhibition is -20%.

Regarding `c1ccc(CC2CCN(c3nc4ccccc4n4cnnc34)CC2)cc1`, the inhibition was 37.6% (active).

As for `O=C(NNC(=O)C1CCC1)c1ccccc1`, the inhibition was -2.25%. Then `CCOC(=O)C1CCCN(C(=O)c2ccc(C)c(S(=O)(=O)N3CCCCC3)c2)C1` (stereo not given), with -2.03%; and `CCOCc1c(C(=O)N2CCN(Cc3ccc(Br)s3)CC2)oc2ccccc12`, with 32.1% (active).

As to `CCOc1ccccc1OCCCNCc1ccccc1`, the inhibition was 50% (active). Then `O=C(c1ccc(Cl)c(S(=O)(=O)N2CCCCCC2)c1)N1CCN(c2ccc(O)cc2)CC1`, with 4.16%; and `O=C(c1ccc(Cl)cc1)c1cnc(Nc2ccccc2)s1`, with -15.9%.
